Compound activity from PubChem BioAssay.
The full list was thinned out, with hits kept by preference.
Dicer processing = inhibitors of Dicer pre-microRNA processing, primary screen, biochemical, cat-ELCCA, chemiluminescence. cat-ELCCA pre-miR-21 Dicer processing; hits give high values. actives 6% (n = 47,000). Endoribonuclease Dicer (Homo sapiens), Q9UPY3. z-score at 25 µM; in the data active = z-score above about 3, passing the limit was not always enough;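 note: plate controls were vehicle for no effect and no enzyme for full effect; higher signal means more uncleaved substrate so more Dicer inhibition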
Target sequence (Q9UPY3 whole entry, looked up): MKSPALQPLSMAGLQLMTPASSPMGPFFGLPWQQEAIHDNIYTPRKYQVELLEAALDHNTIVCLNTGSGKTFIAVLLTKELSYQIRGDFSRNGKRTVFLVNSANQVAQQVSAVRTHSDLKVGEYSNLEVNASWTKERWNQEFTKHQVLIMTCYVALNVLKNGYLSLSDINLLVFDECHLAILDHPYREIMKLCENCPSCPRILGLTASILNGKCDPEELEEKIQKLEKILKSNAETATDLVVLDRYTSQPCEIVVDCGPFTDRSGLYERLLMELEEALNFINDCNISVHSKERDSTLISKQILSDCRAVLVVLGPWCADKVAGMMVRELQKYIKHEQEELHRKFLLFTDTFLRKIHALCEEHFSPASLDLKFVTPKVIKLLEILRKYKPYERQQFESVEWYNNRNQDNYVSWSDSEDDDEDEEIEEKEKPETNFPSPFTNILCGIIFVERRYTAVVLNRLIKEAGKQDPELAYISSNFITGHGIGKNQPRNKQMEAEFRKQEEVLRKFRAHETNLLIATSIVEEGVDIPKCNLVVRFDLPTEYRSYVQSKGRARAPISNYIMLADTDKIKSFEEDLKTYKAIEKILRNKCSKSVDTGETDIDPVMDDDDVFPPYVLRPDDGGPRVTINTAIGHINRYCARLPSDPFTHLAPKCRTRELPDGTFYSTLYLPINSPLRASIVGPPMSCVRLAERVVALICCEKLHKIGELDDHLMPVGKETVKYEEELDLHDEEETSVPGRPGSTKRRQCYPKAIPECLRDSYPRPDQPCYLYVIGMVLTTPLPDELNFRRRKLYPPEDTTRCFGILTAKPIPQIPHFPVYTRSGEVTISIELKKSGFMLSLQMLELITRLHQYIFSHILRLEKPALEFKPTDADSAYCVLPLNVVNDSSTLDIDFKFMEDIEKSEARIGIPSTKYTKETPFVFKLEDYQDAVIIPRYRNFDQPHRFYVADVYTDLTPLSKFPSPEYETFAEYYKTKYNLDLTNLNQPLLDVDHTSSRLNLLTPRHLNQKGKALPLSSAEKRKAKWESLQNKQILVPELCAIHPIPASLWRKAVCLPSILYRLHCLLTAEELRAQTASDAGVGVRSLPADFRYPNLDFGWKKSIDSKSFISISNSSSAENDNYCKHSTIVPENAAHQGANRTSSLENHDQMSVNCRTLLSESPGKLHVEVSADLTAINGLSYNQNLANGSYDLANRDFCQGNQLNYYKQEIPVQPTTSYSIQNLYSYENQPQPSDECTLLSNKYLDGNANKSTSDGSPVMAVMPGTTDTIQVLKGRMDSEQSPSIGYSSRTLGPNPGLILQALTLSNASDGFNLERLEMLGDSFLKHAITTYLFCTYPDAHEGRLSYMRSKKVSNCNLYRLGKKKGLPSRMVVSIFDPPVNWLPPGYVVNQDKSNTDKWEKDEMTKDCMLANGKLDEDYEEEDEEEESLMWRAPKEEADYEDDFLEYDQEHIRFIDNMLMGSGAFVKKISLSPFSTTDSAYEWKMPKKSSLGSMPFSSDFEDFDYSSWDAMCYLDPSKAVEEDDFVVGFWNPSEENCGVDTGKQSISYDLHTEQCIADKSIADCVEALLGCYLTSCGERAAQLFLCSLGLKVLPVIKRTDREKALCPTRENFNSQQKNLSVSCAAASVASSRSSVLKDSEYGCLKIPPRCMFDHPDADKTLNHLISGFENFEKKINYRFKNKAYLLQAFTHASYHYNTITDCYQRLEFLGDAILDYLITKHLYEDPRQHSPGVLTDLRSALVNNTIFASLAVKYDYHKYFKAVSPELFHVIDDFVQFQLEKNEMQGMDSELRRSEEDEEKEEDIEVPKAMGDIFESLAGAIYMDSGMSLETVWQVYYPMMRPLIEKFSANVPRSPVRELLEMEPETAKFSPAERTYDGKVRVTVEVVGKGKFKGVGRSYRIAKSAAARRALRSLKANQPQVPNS
An asterisk follows results filed as active.

SMILES	Dicer processing
O=C(NCc1ccc(S(=O)(=O)Nc2ccccc2Cl)s1)c1ccccc1	-0.52
CC(=O)c1cc([N+](=O)[O-])c(Nc2ccccc2)s1	0.9
O=C(c1ccco1)c1cn(CC(=O)N2CCc3ccccc3C2)c2ccccc12	-0.53
Cc1cc(N=CNOC(=O)c2nn(-c3ccccc3)nc2C)no1	-0.95
O=C(O)CCC(C(=O)O)N1C(=O)c2ccccc2C1=O (centres undefined)	3.2*
Cn1c(-c2c(N)n(Cc3ccccc3)c(=O)c3cc([N+](=O)[O-])ccc23)nc2ccccc21	-0.08
Cc1sc2ncnc(SCC(=O)NCc3ccco3)c2c1C	0.61
CCN(Cc1ccccc1)c1nc2c([nH]1)c(=O)n(C)c(=O)n2C	0.47
O=C(O)CCSc1n[nH]c(=O)[nH]c1=O	4.8*
COc1cccc(CNc2cnc3ccccc3c2)c1O	4.5*
O=C(O)c1cc(Br)cc(Br)c1	0.66
Cc1ccn2c(-c3csc(Nc4ccc(N(C)C)cc4)n3)c(C)nc2c1	5.5*
NS(=O)(=O)c1ccc(CNC2CC(=O)N(c3ccc(Br)cc3)C2=O)cc1 (centres undefined)	22
Oc1ccc2ncccc2c1C(Nc1ccccn1)c1cccc(Cl)c1 (centres undefined)	0.33
COC(=O)C1=C(C)NC(=O)CC1c1ccc(F)cc1 (centres undefined)	2.2
CCOC(=O)C1=C(C)NC2=C(C(=O)CC(C)(C)C2)C1c1ccc(C)s1 (centres undefined)	0.81
CC1=CC(C)(C)Nc2ccc(OCC(=O)c3ccccc3)cc21	0.25
CC1=C(C(=O)OCC2CCCO2)C(c2ccc3c(c2)OCO3)C2=C(CC(C)(C)CC2=O)N1 (centres undefined)	1.4
Cc1cn(C(=O)Nc2ccc(Cl)cc2)nc1-c1cccs1	0.83
Cc1cccc(C)c1OCC(O)Cn1cnc2ccccc21 (centres undefined)	0.99
CSc1ccc(CN2CCN(CC3CC=CCC3)CC2)cc1 (centres undefined)	1.2
O=[N+]([O-])c1ccc(CSc2ncc(C(F)(F)F)cc2Cl)cc1	-0.04
N#C/C(=C\c1ccc(Cl)cc1)S(=O)(=O)Cc1ccco1	-0.03
COc1ccc(O)c(C2=NN3C(C2)c2ccccc2OC3c2ccc(OC)c(O)c2)c1 (centres undefined)	1
CCc1[nH]nc2c1C(c1cc(OC)ccc1OC)C(C#N)=C(N)O2 (centres undefined)	-0.73
SMILES	Dicer processing
COC(=O)c1cc(-c2ccc(F)cc2)no1	1.5
O=C(CNc1cc(C(F)(F)F)cc(C(F)(F)F)c1)c1ccc(Cl)cc1	1.2
COc1ccc(C2=NN3C(C2)c2ccccc2OC3c2cccs2)cc1 (centres undefined)	1.5
NS(=O)(=O)c1ccc(Nc2nc(-c3cccnc3)cs2)cc1	1.4
O=C(O)C1C2C=CC3(CN(CCc4ccccc4)C(=O)C13)O2 (centres undefined)	-0.96
CCOc1ccc2c(c1)C(C)=CC(C)(C)N2C(=O)Nc1ccc(F)cc1	0.91
C=CCN(CC=C)CC(O)Cn1c(C)c(C)c2ccccc21 (centres undefined)	2.3
CCOC(=O)c1c(SC)nc2c(Cl)cccc2c1N(C)CCO	-5.7
Cc1ccc(-c2cnc3c(-c4ccc(Cl)cc4)cnn3c2N)cc1	2.3
CCCCc1nc2sc3c(NCCN4CCOCC4)ncnc3c2c2c1COC(C)(C)C2	0.07
Cc1ccc(C2CC(=O)C3=C(C2)Nc2ccccc2NC3c2ccc3c(c2)OCO3)cc1 (centres undefined)	-1.1
Cc1nc2c(s1)c(C)nn2-c1ccccc1	0.81
O=C1OC(Nc2ccc([N+](=O)[O-])cn2)c2ccccc21 (centres undefined)	-0.83
O=C(O)CC12OC3C4C5CC(C6C5C3C61)C42 (centres undefined)	-1.1
Cc1ccc(C(=O)COC(=O)c2ccc3nc(C)c(C)nc3c2)cc1	-0.11
O=c1cc(CSc2ccc(Cl)cc2)[nH]n1-c1ccccc1	35
COc1ccc2c3c(cccc13)C(=O)CC2	4.2*
COC(=O)C1=C(C)Nc2[nH]c(=O)[nH]c(=O)c2C1c1ccc(Br)cc1 (centres undefined)	1.2
COC(CNC(=S)Nc1cccc(Cl)c1Cl)OC	-1.2
CCC/C(C)=N/Nc1nc2c(c(=O)n(Cc3ccccc3Cl)c(=O)n2C)n1C	1.9
O=C(CCCSc1nc(-c2ccco2)cc(C(F)(F)F)n1)NC1CCCCC1	-0.99
C=CCNc1nc(C2(C)CC3(CC(C)OC3=O)C(=O)O2)cs1 (centres undefined)	3.5*
CCOC(=O)c1cnn(-c2ncnc3c2cnn3C)c1C(F)(F)F	0.96
Cc1ccc(S(=O)(=O)NC(=O)Nc2cc(-c3ccc(Cl)cc3)nn2C)cc1	0.06
Nc1nnc(SCC(=O)Nc2nncs2)s1	3.1*
SMILES	Dicer processing
COc1cccc(C=Nc2ccc(S(=O)(=O)/N=C(N)/N=C/c3cccc(OC)c3O)cc2)c1O	-0.79
CCc1ccc(C2C(C(=O)OCCOC)=C(C)NC3=C2C(=O)CC(c2ccc(OC)cc2)C3)cc1 (centres undefined)	0.27
O=C1c2cccc3cccc(c23)C(=O)N1CCNCCN1C(=O)c2cccc3cccc(c23)C1=O	1.2
CN1C(=O)C2(/C(=C(/O)c3ccccc3)C(=O)C(=O)N2CCN2CCOCC2)c2ccccc21 (centres undefined)	5.4*
CC1=C(C(=O)OC(C)C)C(c2coc3ccccc3c2=O)C2=C(CC(c3cccs3)CC2=O)N1 (centres undefined)	3.3*
CCN(CC)C(=O)/C(C#N)=C/c1cc(O)c(O)c([N+](=O)[O-])c1	3.8*
CSc1ccc(CNCCNC(=O)c2nonc2N)cc1	1.4
O=C(O)CCCCCNc1ncnc2ccccc12	2.7
Cc1ccc(Nc2nc3ccccc3s2)c(C)c1	0.88
CCOC(=O)c1nc2sc3c(c2c(=O)[nH]1)CCCC3	-0.09
CCc1ccc(CN2CCN(C3CCCC(C)C3)CC2)cc1 (centres undefined)	3*
CC1CCc2c(sc(NC(=O)Nc3ccc(Cl)cc3)c2C(N)=O)C1 (centres undefined)	1.6
O=[N+]([O-])c1ccsc1Sc1ccc(C(F)(F)F)cn1	-0.18
c1ccc(N=C2SC(=NC3CCCCC3)C3=C2CCCC3)cc1	-0.45
COc1ccc(N2C(=O)N(c3ccc(OC)cc3)C3CS(=O)(=O)CC32)cc1 (centres undefined)	3.9*
CSc1ncc2c(n1)-c1c(SC)sc(C(=O)Nc3ccc(Cl)cc3)c1CC2	-0.47
CCOC(=O)N1CCc2c(sc3[nH]c(=O)n(-c4ccc(Cl)cc4)c(=O)c23)C1	-3.1
CSc1sc(/C(C)=N\O)c2c1/C(=N\O)CC(C)(C)C2	5.6*
Cc1nc(-c2ccc(-c3ccccc3)cc2)cs1	0.49
COc1ccccc1/C=C/c1nc2cc(Cl)ccc2c(=O)o1	0.09
CCOC(=O)c1c(C)n(C)c2ccc(OCC(O)CN3CCN(C)CC3)cc12 (centres undefined)	0.6
CCOC(=O)c1cc(C#N)c(N2CCN(C(=O)c3ccc(Cl)cc3)CC2)nc1C(F)(F)F	-1.5
CCC(C)Cn1c(Sc2ncc([N+](=O)[O-])s2)n[nH]c1=O (centres undefined)	-0.76
Cc1onc(-c2ccccc2)c1C(=O)N1CCC(O)(c2ccc(Cl)cc2)CC1	-0.22
CCC(C)NC(=O)c1cnn2c1NC(c1ccc(Br)cc1)CC2C(F)(F)F (centres undefined)	1.1
COc1ccc(C(=O)Oc2ccc3c(=O)c(Oc4ccccc4Br)coc3c2)cc1OC	3.1*
Cn1c(=O)c2c(-c3ccccc3)n(CCCO)cc2n(C)c1=O	5.8*
CN1CCN(c2nc3c(c(=O)n(C)c(=O)n3C)n2Cc2c(F)cccc2Cl)CC1	0.87
O=C(NCc1ccncc1)c1cc2n(n1)C(C(F)(F)F)CC(c1ccco1)N2 (centres undefined)	0.35
O=c1[nH]c(-c2cccc([N+](=O)[O-])c2)nc2ccccc12	-0.81
